Test results published in PubChem BioAssay (NCI).
The panel holds about 83,000 compounds, 20% with a hit somewhere; the sample as a whole holds those more often.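 48-hour exposure, single concentration, 96-well plates; percent growth endpoint where 0 means no net growth. Active: below 10.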 The source made the active and inactive calls.

These compounds were tested on MDA-MB-468 breast (assay: NCI-60 one-dose screen, 48 h (100 = growth as untreated, 0 = no growth, -100 = all killed)). Details: 10 µM unless noted.

Compound	growth
COc1ccc(C(O)c2ccccc2)cc1 (stereo not given)	3.29% (active)
CN1CCN(c2ccc(N3Cc4ccccc4OC4=C3C(=O)c3c(O)ccc(O)c3C4=O)cn2)CC1	-60.1% (active)
C=C1C(=O)O[C@H]2[C@H]1CC/C(COC(=O)c1ccccc1)=C\CC[C@@]1(C)O[C@@H]21	-28.7% (active)
Cn1c2c(c3ccc(Cl)cc31)-n1cccc1C2=O	104% (inactive)
COC(=O)[C@H](CSC)N(C)C(=O)[C@@H]1CSSC[C@@H](NC(=O)c2nc3ccccc3cc2O)C(=O)NCC(=O)N1C	61.3% (inactive)
COc1ccc(Oc2ccc(/C=N/NC(=O)CSc3nc4ccccc4c(=O)n3-c3ccc(Cl)cc3)cc2)cc1	66.8% (inactive)
C=C1C(=O)O[C@H]2[C@H]1CC/C(COC(=O)NCc1ccc(Cn3c(=O)sn(-c4ccc(Cl)cc4)c3=O)cc1)=C\CC[C@@]1(C)O[C@@H]21	22.6% (inactive)
Cc1ccc(Nn2c(SCC(=O)Nc3nc(-c4ccccc4)cs3)nc(C)c2C)cc1	17.7% (inactive)
Cc1sc2nc(N3CCCCC3)[nH]c(=O)c2c1C	96.6% (inactive)
COc1cc2c(cc1OCCCN1Cc3ccc(OCCCCC(=O)N4CCC(CCN5CCCC5)CC4)cc3C1)N=C(N)C21CCCC1	17.4% (inactive)
COc1cc2c(Nc3ccc(S(N)(=O)=O)cc3)ncnc2c(OC)c1OC	84% (inactive)
O=[N+]([O-])c1ccc2c(c1)S(=O)c1cc([N+](=O)[O-])ccc1N2	94.8% (inactive)
CCN(CC)CCNc1ccc(Cl)cc1Cl	108% (inactive)
CC(C)(C)c1ccc(OCCCCCCN2CCNCC2)cc1	10.6% (inactive)
CC(=O)Nc1ccccc1-c1n[nH]c(=O)[nH]c1=O	102% (inactive)
O=S(=O)(NCCCNc1nccc(-c2[nH]c(-c3ccccc3)nc2-c2ccc(F)c(O)c2)n1)c1ccc(C(F)(F)F)cc1	-8.61% (active)
COc1ccc(/C=C2\COc3ccc(O)c(O)c3C2=O)cc1OC	-22.8% (active)
Cc1ccccc1/C=C1\CN(C(=O)OC(C)(C)C)C/C(=C\c2ccccc2C)C1=O	36.7% (inactive)
c1ccc2c(c1)Oc1cccnc1-n1nccc1-2	94.7% (inactive)
NS(=O)(=O)c1ccc(NCC(=O)Nc2ccc(-c3nc4ccccc4s3)cc2)cc1	4.26% (active)

Compound	growth
CC(=O)Nc1cc(C)ccc1C	76% (inactive)
COc1ccc(/C=c2\nc3n(-c4ccccc4)c4nc5c6c(sc5c(=N)n4n-3c2=O)CCCC6)cc1	90.1% (inactive)
CCOC(=O)C/C(=C\c1ccccc1)C(C)=O	108% (inactive)
COc1ccc2nc3ccccc3c(NCc3ccc(C)cc3)c2c1	-18.6% (active)
Cn1ccnc1C(=O)/C=C/c1ccc(CC(=O)Nc2ccc(S(F)(F)(F)(F)F)cc2)cc1	-22.9% (active)
CCN(CC)c1ccc2c(c1)Oc1nc(N)c(C#N)c(N)c1C2Sc1ccc(F)cc1 (stereo not given)	-70.1% (active)
C#CCOc1ccc(/C=N/Nc2nc(-c3cc4cc(Br)cc(Br)c4oc3=O)cs2)cc1	106% (inactive)
CCOC(=O)c1c(NC(=O)c2ccc(F)cc2F)sc2c1CCC(=O)C2	95.2% (inactive)
CN1CCN(Cc2ccc(C(=O)Nc3cncc(C#Cc4cnc(N)c5ccccc45)c3)cc2C(F)(F)F)CC1	-61.9% (active)
CC1(C)CC[C@]23CC[C@]4(C)[C@H](CC[C@@H]5[C@@]6(C)CCCN(CO)C(C)(C)[C@@H]6CC[C@]54C)[C@H]2[C@H]1OC3	84.9% (inactive)
CNCCOc1nc2c3cnccc3cc(-c3cc(OC)c(OC)c(OC)c3)c2c2ccncc12	-43.2% (active)
Cc1ccc(CNc2ccc3nc(CCC(C)C)[nH]c3c2)cc1	78.3% (inactive)
COc1cccc2ccc(CC(O)(c3ccccc3)c3ccccc3)nc12	46.7% (inactive)
CNC(=O)c1cc(Oc2ccc3c(c2)sc2nc(-c4ccc(NC(=O)Nc5ccc(Cl)c(C(F)(F)F)c5)cc4)cn23)ccn1	93.9% (inactive)
CCOC(=O)C1=C(C)N2C(=NC3=C(CCC/C3=C\c3ccc(Cl)cc3)C2c2ccc(Cl)cc2)S1 (stereo not given)	4.45% (active)
CCOc1cc(Cl)c(C(C)NC(=O)c2cccc(OC)c2)cc1OCC (stereo not given)	-61.6% (active)
CS(=O)(=O)c1ccc(C(=O)N/N=C/c2cccc3ccccc23)cc1	74.2% (inactive)
CCCCCC/C=N/Nc1ccc([N+](=O)[O-])cn1	108% (inactive)
Cc1cccc(CO)c1	107% (inactive)
O=C1Nc2ccccc2C12CC(c1ccc(Cl)cc1)=NN2 (stereo not given)	110% (inactive)
